KinaseGlo FLuc: blocks Kinase-Glo luciferase, a counter-screen artifact | Q27757 | Kinase-Glo luciferase, ATP luminescence, 8 min | Potency, µM (highest dose often 38.3 µM), without a hit: at the top dose activity change, negative = inhibition, most hits filed as inhibitors | hit rate 0.28% among 200,000; further: on the % scale 0 is the no-effect control and ±100 the full control effect; nearly all actives have a fitted effect of over 60% in size
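Light output from Kinase-Glo luciferase with luciferin and 10 uM ATP in 50 mM imidazole pH 7.2, KCl, MgCl2, Tween 20, BSA; compound pin-delivered, 8-min ambient incubation, then luminescence read.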
FLuc counter: counter-screen for miR-21 project: firefly luciferase inhibitors or activators; P08659; purified FLuc, Km substrates, luminescence inhibition; Potency, µM (series often up to 57.5 µM), for inactives: at the highest dose activity change, negative = inhibition, most hits filed as inhibitors; hit rate 6.9% among 360,000;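 further: plate controls were vehicle for no effect and reference inhibitor for full effect; nearly all actives have a fitted effect of over 55% in size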
Target sequence (P08659 whole entry, looked up): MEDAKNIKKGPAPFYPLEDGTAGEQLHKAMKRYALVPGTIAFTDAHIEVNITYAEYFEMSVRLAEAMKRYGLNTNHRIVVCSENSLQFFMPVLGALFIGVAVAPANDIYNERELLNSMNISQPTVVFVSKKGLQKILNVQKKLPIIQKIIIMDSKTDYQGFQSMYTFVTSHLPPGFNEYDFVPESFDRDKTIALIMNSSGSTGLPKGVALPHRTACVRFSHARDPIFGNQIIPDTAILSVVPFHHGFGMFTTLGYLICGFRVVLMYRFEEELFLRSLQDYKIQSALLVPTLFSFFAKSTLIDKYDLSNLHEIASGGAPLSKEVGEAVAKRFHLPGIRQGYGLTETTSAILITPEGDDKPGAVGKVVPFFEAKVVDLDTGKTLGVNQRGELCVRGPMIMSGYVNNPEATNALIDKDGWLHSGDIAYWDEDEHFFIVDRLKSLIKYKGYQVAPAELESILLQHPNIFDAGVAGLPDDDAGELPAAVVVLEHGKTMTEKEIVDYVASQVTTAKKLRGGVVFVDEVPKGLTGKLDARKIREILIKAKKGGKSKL
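Biochemical qHTS of compounds, final roughly 60 µM downward over six points, against 10 nM purified firefly luciferase using Km concentrations of substrates (10 uM D-luciferin, 10 uM ATP) in Tris acetate pH 7.5 buffer; luminescence output.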
NPC1 prom act: NPC1 promoter activation. hit rate 2.4% among 320,000. Huh7 NPC1 promoter luciferase reporter, 24 h. Potency, µM (doses to about 9.22 µM), for the others: top-dose activation, usual class: activators; further: % of control where 0% means no effect; nearly all actives have a fitted effect of over 60% in size
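Luminescence from an NPC1 promoter-driven luciferase reporter in stably transfected Huh7 cells was measured after 24 h compound treatment at 37 °C, followed by 10 min ambient incubation with luciferase detection reagent.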
SMN2 splice up: enhancers of SMN2 splice variant expression; hit rate 2.8% among 210,000; AID 1458; Potency, µM (highest dose often 46.1 µM), without a hit: top-dose activity change, positive = activation, actives largely listed as activators; HEK293 SMN2-luciferase splicing reporter, luminescence, 30-36 h; further: % of control where 0% means no effect; nearly all actives have a fitted effect of over 55% in size
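HEK293 cells carry an SMN2 minigene-luciferase reporter in which exon 7 inclusion puts luciferase in frame. Cells were seeded at 2000 cells/well, attached for 10-12 hours, then exposed to compounds for 30-36 hours at 37C before ONE-Glo luminescence.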
Rab9 promoter act: activators of Rab9 promoter. Huh7 Rab9 promoter-luciferase reporter, luminescence, 24 h. Potency, µM (highest dose often 9.22 µM), for the others: at the top dose activation, negative = inhibition, usual class: activators. hit rate 2.8% among 320,000; further: % of control where 0% means no effect; nearly all actives have a fitted effect of over 60% in size
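Huh7 cells stably carrying Rab9 promoter–luciferase reporter, plated 1500 cells/well, compound added after 2 h and incubated 24 h at 37 °C; luciferase luminescence then read after 10 min with detection reagent.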
ELG1 genotoxic: induces genotoxicity in HEK293T cells with luciferase-tagged ELG1; HEK293T ELG1-luciferase reporter, luminescence, 16 h; Potency, µM (top dose mostly 46 µM), for the others: at the top dose activity change, positive = activation, usual class: activators; hit rate 1.3% among 330,000; further: % of control where 0% means no effect; nearly all actives have a fitted effect of over 60% in size
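Cells (2,000/well) expressing the ELG1-luciferase fusion are dosed by pin tool and kept 16 hr at 37 °C, 5% CO2. Signal comes from ONE-Glo luciferase reagent after 30 min at room temperature.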
* = called active by the depositor; ? = inconclusive; . = not tested or not shown. The list is not random: actives were taken first. Their share in the collection is about 7.3%. The call rests on the fitted dose curve; in most records, active means well fitted curve in the direction sought with a large enough effect; inconclusive means small, poorly fitted or top-dose-only effect, or another doubt; inactive means no such curve, though single readings can be large; an effect the other way counts as inactive or inconclusive. Potency means the concentration at half of the fitted maximal effect.

SMILES	KinaseGlo FLuc	FLuc counter	NPC1 prom act	SMN2 splice up	Rab9 promoter act	ELG1 genotoxic
CC(=O)N(CCC(Cc1ccccc1)c1ccco1)Cc1ccco1 (stereo not given)	.	?	1%	.	-4%	-5%
CCn1c(CN(C)c2ccccc2)nc2ccccc21	.	?	-2%	.	1%	-8%
O=C(Nc1cccnc1)c1cccs1	-1%	1%	-24%	8.9µM*	-4%	0%
O=C(C1CC1)N1c2ccccc2Sc2ccccc21	.	7%	2%	.	-2%	-3%
O=C(CSc1nnnn1-c1ccccc1)NC(=O)Nc1ccc2c(c1)OCCO2	0%	19µM*	?	?	?	?
CCOC(=O)CN1C(=O)S/C(=C\c2ccc(-c3ccc(C(=O)O)c(Cl)c3)o2)C1=O	.	-9%	-4%	.	9%	-2%
Cc1ccc(C)c(NC(=O)c2cc3c([nH]c4ccccc43)c(C)n2)c1	0%	-1%	-8%	-7%	1%	-1%
Cc1cc(C)n2cc(CSc3nc4cc(Cl)ccc4o3)nc2n1	-4%	-1%	1%	-16%	1%	2%
COc1ccccc1CNC(=O)c1cc2sccc2n1Cc1ccc(Cl)cc1	.	3%	.	-4%	.	.
COc1ccc(OC)c(-c2nnc3n2N=C(c2ccc(OC)c(OCC4CC4)c2)CS3)c1	.	.	.	.	.	-2%
CC(=O)Nc1ccc2nc(SCc3ccccc3)sc2c1	.	13µM*	.	.	.	.
CSCC(=O)NC1CCCN(C2Cc3ccccc3C2)C1 (stereo not given)	.	-1%	4%	.	0%	1%
COc1ccc(NC(=O)C(=S)NC2CCCCC2)cc1	-2%	5.4µM*	1.6µM*	13µM*	2.8µM*	8.2µM*
CN(C)c1ccc(/C=N/NC(=O)c2ccccc2)cc1	?	5.4µM*	2.8µM*	11µM*	0.89µM*	?
CCOC(=O)c1c(C)[nH]c(C(=O)Nc2ccc3c(c2)OCO3)c1C	-9%	4.8µM*	3.5µM*	.	4µM*	?
O=C(OCc1nnc(-c2ccc(Br)cc2)o1)c1ccco1	.	21µM*	-3%	.	0%	1%
Cc1ccc(-c2cn(-c3ccccc3)c(SCC(=O)NC3CCS(=O)(=O)C3)n2)cc1C (stereo not given)	3%	?	3.2µM*	?	2µM*	?
CCc1ccc(/C=C2\Oc3cc(OC(=O)N4CCOCC4)ccc3C2=O)cc1	-3%	7.6µM*	-6%	-47%	-10%	0%
Cn1c(C(=O)O)c(CC(=O)NCC2COc3ccccc3O2)c2ccccc21 (stereo not given)	-6%	4%	-2%	-3%	-4%	-1%
O=C(Nc1ccc2c(c1)OCO2)c1ccc(CN2CCOCC2)cc1	0%	15µM*	?	-5%	29%	18µM*
COC(=O)c1ccc(COc2ccc(C(=O)c3ccccc3)cc2)o1	.	-12%	14%	.	12%	-8%
O=C1C=C(Nc2ccc(O)cc2)C(=O)c2ccccc21	.	5.4µM*	1%	.	?	?
Cc1cccc(-c2cc(C(=O)Nc3ccc4c(c3)OCCO4)c3ccccc3n2)c1	-20%	6.7µM*	-1%	-9%	14%	-7%
CCn1c(SC(C)C)nnc1C1CCN(S(=O)(=O)c2ccc(OC)cc2)CC1	-3%	-1%	-3%	-32%	-5%	-2%
O=C(O)c1ccc(NC(=O)c2ccc(COc3ccccc3)o2)cc1	.	19µM*	3%	.	17%	4%
SMILES	KinaseGlo FLuc	FLuc counter	NPC1 prom act	SMN2 splice up	Rab9 promoter act	ELG1 genotoxic
Cc1ccc2c(COC(=O)C34CC5CC(CC(C5)C3)C4)cc(=O)oc2c1	-3%	?	?	21%	4µM*	?
c1ccc(-c2csc(N3CCN(c4ccccn4)CC3)n2)cc1	1%	11µM*	?	-28%	?	-14%
CC(=O)N1CCN(C(=O)c2ccc(OC3CCN(CCc4ccccc4)CC3)cc2)CC1	.	4%	-3%	.	3%	-3%
CN1/C(=C/C(=O)c2cccs2)Sc2ccccc21	14µM*	1.2µM*	5%	7.9µM*	-21%	1.3µM*
COc1cccc(-c2cc(C(=O)Nc3cc(OC)c(OC)c(OC)c3)no2)c1	1%	?	-17%	9%	-7%	-23%
Cc1ccc2nc(-c3ccc(NC(=O)CN4CCN(c5ccccn5)CC4)cc3)sc2c1	.	11µM*	?	.	?	?
COC(=O)CNC(=O)C(Cc1c[nH]c2ccccc12)NC(=O)OC(C)(C)C (stereo not given)	-1%	2%	3%	4%	-1%	0%
CNc1nc(-c2ccc3c(c2)CCN3C(=O)c2cccc(F)c2)cs1	.	4.8µM*	?	.	2µM*	0%
COc1cc2c(C#N)c(N3CCCC3)nc(N)c2c(N)n1	.	17µM*	-1%	.	-1%	11%
CC1=C(c2ccc(C)cc2)S(=O)(=O)N(Cc2ccc(C(=O)Nc3ccc(C)c(F)c3)cc2)C1=O	.	-6%	.	.	.	.
CCOc1ccc(NC(=O)CSc2nnc(C(C)C)n2CC)cc1	2%	-1%	-4%	-25%	3%	0%
CCC(C)c1ccccc1NC(=O)c1cc2cccc([N+](=O)[O-])c2[nH]1 (stereo not given)	.	?	18%	.	0%	-10%
COc1ccc(/C=C/c2ccc3c(Br)ccc(O)c3n2)cc1	.	5.4µM*	?	.	?	?
CCN(c1ccccc1)S(=O)(=O)c1ccc(OC)c(NC(=O)Cn2cnc3c2c(=O)n(C)c(=O)n3C)c1	-2%	-1%	-4%	2%	0%	0%
O=C(NCCc1csc(-c2cccnc2)n1)c1cccs1	2%	?	0%	-1%	2%	-4%
O=C(NCc1ccco1)c1ccccc1-c1nc(-c2ccccc2)no1	-3%	27µM*	1%	7%	0%	6%
COc1ccc(NC(=O)CN(C)C(=O)c2ccc(-c3cccc(C(F)(F)F)c3)o2)cc1	.	?	14%	.	9%	1%
Cc1nc2nc(-c3cccs3)cn2nc1C	?	11µM*	1.4µM*	14µM*	0.5µM*	?
Cc1ccc(Nc2nc3c(s2)CCC3)c(C)c1	-3%	7.6µM*	?	13µM*	?	21µM*
COc1ccc(NC(=S)c2ccc3ccccc3n2)cc1	.	13µM*	3.2µM*	.	4µM*	?
